Data reported in PubChem BioAssay (NCI).
About 79,000 compounds went through this panel and 15% of them were active in at least one assay; those are over-represented in the sample as a whole. Unmarked numbers belong to inactive results. Active and inactive are the calls of the source. Rule as the data show it: active = growth inhibition above about 70%; inactive = the rest.

Test: NCI Yeast Anticancer Drug Screen. Data for the sgs1 mgt1 strain (AID 161);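 also: 0% = growth of cultures given vehicle only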
Details: S. cerevisiae sgs1 mgt1 strain, at 5.0 µM (retest, dose inferred, filed as 0.5), hits give high values
Method in brief: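 Mutant yeast exposed to compound; growth scored against vehicle-only wells.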

Structure (SMILES)	growth inhibition
CC(=O)OC1=CC2=CCC3C(CCC4(C)C(C(C)=O)CCC34)C2(C)CC1 (stereo not drawn)	-6%
CCCC/C=C1/CCC(CN(C)C)C1=O (stereo not drawn)	16%
COc1ccc(C2CC(c3c(O)ccc4ccccc34)=NN2)cc1OC (stereo not drawn)	-6%
O=c1[nH]c2c([N+](=O)[O-])cc(Cl)cc2nc1/C=C(\O)c1ccco1	1%
NC1c2ccccc2-c2ccc([N+](=O)[O-])cc21 (stereo not drawn)	4%
O=C(/C=C(/Nc1ccccc1)C(=O)c1ccccc1)c1ccccc1	8%
Nc1ccc2[nH]c3ccccc3c2c1	-9%
Clc1ccc([I+]c2cccs2)cc1	45%
CCCCCCC(C)S(=O)(=O)c1ccc(C)cc1 (stereo not drawn)	7%
COC(=O)/C(=C/C=C(c1ccccc1)c1ccccc1)N(C(C)=O)C(C)=O	1%
Oc1ccc(Cc2cccc(Br)c2)c(O)c1	-2%
O=C(NNc1nc(-c2ccccc2)cs1)C(F)(F)F	91% (active)
Nc1nc(-c2ccc(Cl)cc2)cs1	8%
Cc1cc(C)nc(CCSS(=O)(=O)O)c1	2%
Oc1ccc(N=Nc2ccccc2)c(O)c1.Oc1ccc(N=Nc2ccccc2)c(O)c1.[Cu]	21%
COC(=O)/C=N/O	-5%
C=CCCCCO/N=C/c1c2c(O)c3c(O)c(C)c4c(c3c1O)C(=O)C(C)(O/C=C/C(OC)C(C)C(OC(C)=O)C(C)C(O)C(C)C(O)C(C)/C=C/C=C(\C)C(=O)N2)O4 (stereo not drawn)	33%
O=C(N/C(=C\c1ccc2c(c1)OCO2)c1nc2ccccc2s1)c1ccccc1	38%
C=C1C[C@H](O)[C@H]2C(C[Se]c3ccccc3)C(=O)O[C@@H]2[C@H]2[C@H](C)C(O)C[C@@H]12 (stereo partly drawn)	9%
CC1=C(C(=O)Nc2ccccc2C)C(c2ccccc2F)C(C(=O)Nc2ccccc2C)=C(C)N1	-2%
COC(=O)CCC(NC(=S)N/N=C(\C)c1cnc2ccccc2n1)C(=O)OC (stereo not drawn)	-5%
CCOc1c(N=Nc2ccc(Cl)cc2)c(-c2ccccc2)nn1C(N)=S	18%
CC(=O)N(C1=CC(=O)c2ccccc2C1=O)c1ccc(Cl)cc1	95% (active)
O=C(C1=Cc2ccccc2OC1)N1CCN(c2cccc(Cl)c2)CC1	1%
CCCCCCCCCCCC1=NCC(C)N1 (stereo not drawn)	-3%
c1ccc2c(B(c3cccc4ccccc34)c3cccc4ccccc34)cccc2c1	-20%
CC(CCOP(=O)(O)OCCC(C)CC(C)(C)C)CC(C)(C)C (stereo not drawn)	-4%
CC(C)(C)C(=O)CC(=O)C(F)(F)C(F)(F)C(F)(F)F.[Ag]	99% (active)
